This note sets out measurements from PubChem BioAssay (Tox21).

Assay [1] concerns the target Nuclear receptor subfamily 1 group I member 2 (Rattus norvegicus) (UniProt Q9R1A7). Nature of the assay: Rat pregnane X receptor (rPXR) activation by small molecules, qHTS assay (AID 1346983). Note: nearly all actives have a fitted effect of over 20% in size. The conditions noted are these: rPXR luciferase reporter cells, One-Glo luminescence, 24 h; max activation: stronger effect = higher value. In a few lines:
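Cell-based rPXR luciferase reporter assay, 2,000 cells per well, rested 5hr at 37 C before compound addition in DMSO, then 24 hr at 37 C. One-Glo reagent was added and luminescence read after 30 min at room temperature.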
(qHTS replaces the single test concentration by a dilution series.)

The target in assay [2] is Nuclear receptor subfamily 1 group I member 2 (Homo sapiens) (UniProt O75469). Put plainly: CYP3A4 induction through human pregnane X receptor (PXR) by small molecules, qHTS assay (AID 1346984). Note: nearly all actives have a fitted effect of over 40% in size. In a few lines: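 Luminescence readout: luciferase signal after One-Glo (30 min, room temperature), following 3 h at 37C with 3uM final Luciferin-IPA P450 substrate. Cells were DPX-2 (HepG2, PXR/CYP3A4-luc co-transfected) dosed for 24 h.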

For assay [3] the target is unchanged. Put plainly: Human pregnane X receptor (PXR) activation by small molecules, qHTS assay (AID 1346985). Note: nearly all actives have a fitted effect of over 40% in size. Note: potency is the fitted concentration of half-maximal effect. The method, boiled down: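 DPX-2 cells (HepG2 co-transfected with a PXR response element and a CYP3A4-promoter luciferase construct) were seeded at 2,000 per well, rested 5 hr at 37C, then exposed to DMSO-dissolved compounds for 24 hr. Activation was read as luciferase luminescence.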

Where “and” joins values, the source holds several entries; their conditions need not be identical. Equal values may be shown once. Inconclusive results are not listed. A number with no mark means an inactive call. Calls of active or inactive are those of the source. Calls come from the whole dose curve; as a rule, active = well fitted curve in the direction sought with a large enough effect in the repeat runs; inconclusive = weak or mixed curves; inactive = no such curve, though single readings can be large; an effect the other way counts as inactive or inconclusive.
% is set by controls: 0 for no effect and ±100 for the full control effect.

Sequence of Nuclear receptor subfamily 1 group I member 2 (Rattus norvegicus) (Q9R1A7 whole entry, looked up): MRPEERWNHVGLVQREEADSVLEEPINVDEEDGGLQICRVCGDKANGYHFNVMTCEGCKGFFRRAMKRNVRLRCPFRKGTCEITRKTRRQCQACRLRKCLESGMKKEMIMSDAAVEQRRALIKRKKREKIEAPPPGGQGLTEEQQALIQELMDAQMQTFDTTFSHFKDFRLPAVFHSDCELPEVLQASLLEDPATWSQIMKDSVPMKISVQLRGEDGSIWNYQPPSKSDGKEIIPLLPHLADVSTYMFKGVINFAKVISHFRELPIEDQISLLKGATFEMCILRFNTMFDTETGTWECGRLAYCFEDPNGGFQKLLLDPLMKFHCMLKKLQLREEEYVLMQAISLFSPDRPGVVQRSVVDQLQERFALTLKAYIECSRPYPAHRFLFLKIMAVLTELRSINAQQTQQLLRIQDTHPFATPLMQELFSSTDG

On to `C=N[C@@H](C(=O)N[C@@H]1C(=O)N2[C@@H]1SC(C)(C)[C@@H]2C(=O)O)c1ccccc1`, for which the max activation in assay [1] is -2.74%. Further, the Potency result in assay [2] and in assay [3] was “inactive” throughout.
Turning to `CCOC(=O)Cc1ccc(-c2ccccc2)cc1`, the max activation in assay [1] was -3.15%. For the same molecule, the Potency result in assay [2] and in assay [3] was “inactive” each time.
As to `Cc1cc(-c2ccc(N=Nc3ccc4c(S(=O)(=O)O)cc(S(=O)(=O)O)c(N)c4c3O)c(C)c2)ccc1N=Nc1ccc2c(S(=O)(=O)O)cc(S(=O)(=O)O)c(N)c2c1O`, the max activation in assay [1] was -5.28%. For the same molecule, the Potency entry in assay [2] and in assay [3] was “inactive” in each case.
On to `CC[C@@H](C(=O)[C@@H](C)[C@@H](O)[C@H](C)CCc1ccc(C)c(O)c1C(=O)O)[C@H]1O[C@](CC)([C@H]2CC[C@](O)(CC)[C@H](C)O2)C[C@@H]1C`, for which the max activation in assay [1] is -6.82%. The Potency entry in assay [2] is “inactive”. The Potency in assay [3] was 8.91 µM (active).
Turning to `Cc1cnc(C(=O)O)c[n+]1[O-]`, the max activation in assay [1] was -2.61% and 6.98% and -0.594%. Moreover, the Potency result in assay [2] and in assay [3] was “inactive” throughout.
Take `CCCCC[C@H](O)/C=C/[C@@H]1[C@@H](C/C=C\CCCC(=O)O)[C@@H](O)C[C@H]1O`: the max activation in assay [1] was -3.99% and -0.657%. The Potency result in assay [2] and in assay [3] was “inactive” in each case.
In the case of `CCOc1ccc(S(=O)(=O)O)c2cccnc12`, the max activation in assay [1] was -0.221%. For the same molecule, the Potency result in assay [2] and in assay [3] was “inactive” in each case.
In the case of `CC[N+](CC)(CC)CCC(O)(c1ccccc1)C1CCCCC1` (stereo unspecified), in assay [1], the max activation was -2.27%. Moreover, the Potency entry in assay [2] and in assay [3] was “inactive” throughout.
Take `CC(C)=CCC/C(C)=C/CC/C(C)=C/CC/C(C)=C/CC1=C(C)C(=O)c2ccccc2C1=O`: the max activation in assay [1] is -1.32%. The Potency result in assay [2] and in assay [3] was “inactive” each time.
Consider `CCC(O)c1ccccc1` (stereo unspecified), for which the max activation in assay [1] is -2.74%. In addition, the Potency entry in assay [2] and in assay [3] was “inactive” throughout.
As to `FC(F)(F)C(F)(F)C(F)(F)C(F)(F)C(F)(F)F`, the max activation in assay [1] is -2.03%. In addition, the Potency entry in assay [2] and in assay [3] was “inactive” throughout.
`C[S+](CC[C@H](N)C(=O)O)C[C@H]1O[C@@H](n2cnc3c(N)ncnc32)[C@H](O)[C@@H]1O` (stereo partly specified): the max activation in assay [1] is -2.9% and 0.617%. The Potency result in assay [2] and in assay [3] was “inactive” in each case.
On to `O=C(O)/C=C/C(=O)Nc1ccc(S(=O)(=O)Nc2nccs2)cc1`, for which the max activation in assay [1] was -4.08%. Besides, the Potency result in assay [2] and in assay [3] was “inactive” throughout.
With `O=C1c2c(O)cccc2[C@H]([C@@H]2O[C@H](CO)[C@@H](O)[C@H](O)[C@H]2O)c2cc(CO)cc(O)c21`, the max activation in assay [1] is 0.818%. Besides, the Potency result in assay [2] and in assay [3] was “inactive” throughout.
In the case of `CC(C)NCC1CCc2cc(CO)c([N+](=O)[O-])cc2N1` (stereo unspecified), the max activation in assay [1] was -0.344%. In addition, the Potency result in assay [2] and in assay [3] was “inactive” each time.
With `NC(=S)NS(=O)(=O)c1ccc(N)cc1`, the max activation in assay [1] is -1.97%. Besides, the Potency entry in assay [2] and in assay [3] was “inactive” throughout.
`NC[C@H]1O[C@H](O[C@H]2[C@H](O)[C@@H](O[C@H]3O[C@H](CO)[C@@H](O)[C@H](N)[C@H]3O)[C@H](N)C[C@@H]2N)[C@H](N)C[C@@H]1O`: in assay [1], the max activation is 7.07%. For the same molecule, the Potency entry in assay [2] and in assay [3] was “inactive” each time.
Take `CCCCCCCCCCCC[n+]1ccc2ccccc2c1`: in assay [1], the max activation was -19.3%. The Potency result in assay [2] and in assay [3] was “inactive” each time.
As to `Cc1cc(C(=O)NCCc2ccc(S(=O)(=O)NC(=O)NN3CCCCCC3)cc2)no1`, the max activation in assay [1] was -0.977%. Besides, the Potency entry in assay [2] and in assay [3] was “inactive” each time.
As to `O=C(O)/C=C/C(O)c1ccc(Cl)cc1` (stereo unspecified), the max activation in assay [1] is -1.46%. Moreover, the Potency result in assay [2] and in assay [3] was “inactive” each time.
In the case of `COc1ccc([C@@H]2CC(=O)c3c(O)cc(O[C@@H]4O[C@H](CO[C@@H]5O[C@@H](C)[C@H](O)[C@@H](O)[C@H]5O)[C@@H](O)[C@H](O)[C@H]4O)cc3O2)cc1O`, the max activation in assay [1] was -3.19%. For the same molecule, the Potency entry in assay [2] and in assay [3] was “inactive” each time.
Turning to `COc1c(O)cc2c(c1O)[C@@H]1O[C@H](CO)[C@@H](O)[C@H](O)[C@H]1OC2=O`, the max activation in assay [1] was -0.0644%. The Potency entry in assay [2] and in assay [3] was “inactive” in each case.
`CCc1ncnc2cc(OC)c(OC)cc12`: the max activation in assay [1] is -3.13%. The Potency entry in assay [2] and in assay [3] was “inactive” in each case.
Take `CC[C@@]1([C@@H]2O[C@@H]([C@H]3O[C@@](O)(CO)[C@H](C)C[C@@H]3C)C[C@@H]2C)CC[C@H]([C@]2(C)CC[C@]3(C[C@H](O)[C@@H](C)[C@@H]([C@@H](C)[C@@H](OC)[C@H](C)C(=O)O)O3)O2)O1` (stereo in doubt): the max activation in assay [1] is -15.4%. For the same molecule, the Potency entry in assay [2] and in assay [3] was “inactive” throughout.
As to `O=C(O)c1cc(O)c2c(c1)[C@H]([C@H]1c3cc(C(=O)O)cc(O)c3C(=O)c3c(O[C@@H]4O[C@H](CO)[C@@H](O)[C@H](O)[C@H]4O)cccc31)c1cccc(O[C@@H]3O[C@H](CO)[C@@H](O)[C@H](O)[C@H]3O)c1C2=O`, in assay [1], the max activation was -0.0362%. Further, the Potency entry in assay [2] and in assay [3] was “inactive” each time.
For `O=S(=O)(O)CC(S)CS` (stereo unspecified), the max activation in assay [1] was -6.49%. The Potency entry in assay [2] and in assay [3] was “inactive” each time.
Consider `CN(C)CCc1c[nH]c2ccc(Cn3cncn3)cc12`, for which, in assay [1], the max activation is -1.87%. Moreover, the Potency result in assay [2] and in assay [3] was “inactive” each time.
